Assay outcomes from PubChem.
Compounds with a hit are over-represented: about 4.4% of the library has one in this group of screens.
TIM10 inh – inhibits growth of TIM10 yeast strain; AID 463195; S. cerevisiae TIM10 strain growth, BacTiter-Glo luminescence, 24 h; inhibition, % at 10 µM; hit rate 1.4% among 330,000;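 active means inhibition of 40% or more at the single tested concentration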;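 further: wild-type TIM10 isogenic control strain grown at permissive 25 °C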
SUMO Mot1 rescue – blocks SUMOylation pathway, rescuing yeast Mot1-301 growth. growth rescue, % at 18.8 µM. AID 2716. S. cerevisiae Mot1-301 growth rescue, ATP luminescence, 38.5C; percent above DMSO median, 100 means doubled. hit rate 1% among 320,000;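 active means every valid replicate shows activation above 250% relative to neutral control wells; inactive means the rest, any valid replicate at or below 250%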;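 further: OY570 slx delta 5 strain wells were the positive control but not used for scaling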
tim10-1 inh – inhibits growth of tim10-1 mutant yeast; hit rate 2.2% among 330,000; S. cerevisiae tim10-1 ts strain growth, BacTiter-Glo, 24 h; inhibition, % at 20 µM;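 active means inhibition of at least 40%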;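 further: mutant grown at 25 °C; 0% = DMSO wells with yeast and 100% = wells holding no yeast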
tim23-1 inh – inhibits growth of tim23-1 mutant yeast. S. cerevisiae tim23-1 growth, BacTiter-Glo luminescence, 24 h. inhibition, % at 20 µM. hit rate 1.3% among 330,000;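 active means growth inhibition of the mutant yeast at or above 50%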;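 further: temperature-sensitive mutant grown at 25 °C; plate controls were DMSO-treated mutant yeast for no effect and medium wells lacking yeast for full effect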
PfHsp90 yeast 2 – reduces growth (ATP signal) of yeast expressing P. falciparum Hsp90; S. cerevisiae expressing PfHsp90, BacTiter-Glo ATP, 48 h; yeast lacking PDR1 and PDR3 efflux regulators; inhibition, % at 9.4 µM; hit rate 0.32% among 310,000; AID 504621;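 active means every replicate shows inhibition above about 80%, whatever the replicate mean, limit read from the data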;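 further: 0% = DMSO neutral controls and 100% = 20 µM radicicol positive controls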
Mot1 SUMO dose – yeast SUMO pathway inhibition in dose response; shares compounds with SUMO Mot1 rescue; S. cerevisiae Mot1-301 galactose growth, ATP luminescence, 24 h; -100 = growth of slx-deleted rescue strain; growth activity, percent, % at 42 µM; 2,300 tested, under 10 active; AID 493004;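 active means Signal drops as the depositor expects, and the fitted half-maximal dose is no more than ten times the top valid tested dose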;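 further: more negative values mean stronger growth rescue toward the control strain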
* hit, by the source's call; nt = no result given; + = active, no number.

SMILES | TIM10 inh | SUMO Mot1 rescue | tim10-1 inh | tim23-1 inh | PfHsp90 yeast 2 | Mot1 SUMO dose
COc1ccc2c(C(F)(F)F)cc(=O)oc2c1C | 1 | 4 | 1 | 4 | -1 | nt
O=[N+]([O-])c1cc(S(=O)(=O)NCCN2CCOCC2)ccc1Cl | -27 | 67 | -31 | -27 | 15 | nt
COc1ccc(OCCOC(=O)CNS(=O)(=O)c2ccc(SC)c([N+](=O)[O-])c2)cc1 | 10 | 28 | 6 | 21 | 20 | nt
CCOc1ccccc1NC(=O)c1ccc2c(c1)C(=O)N(CC(C)C)C2=O | -2 | 551* | 0 | -10 | 21 | 1
O=C(O)CSc1ncnc2sc(-c3ccccc3)cc12 | -3 | 525* | 1 | 5 | nt | 0
Cc1ccc(/C=C/C(=O)O)cc1S(=O)(=O)N(CCO)CCO | -5 | 390* | 8 | 5 | -5 | 0
Cc1cccc(CC(=O)NCCN2CCCCC2)c1 | 14 | -14 | -11 | 2 | 3 | nt
COc1cccc(OC)c1OCC(O)CN1CCN(c2ccccc2)CC1 (centres undefined) | -5 | + | 3 | 11 | -16 | 0
O=C(NC1CCCN(C2Cc3ccccc3C2)C1)c1ccc(F)cc1Cl (centres undefined) | 4 | -5 | -4 | -22 | -8 | nt
Cc1cccc(C(=O)NCC(=O)N2CCN(c3ccc(Cl)cc3)CC2)c1 | 10 | 368* | 5 | 24 | -5 | 0
CCN1CCN(c2cc(C(C)C)nc3c(-c4ccccc4)c(C)nn23)CC1 | 28 | 17 | 8 | -1 | nt | nt
Cc1[nH]n(-c2ccc([N+](=O)[O-])cc2)c(=O)c1C=NCC1CCCO1 (centres undefined) | 10 | 3 | 15 | 9 | 5 | nt
Cc1ccc(Cn2c(NCCc3ccccc3)nc3c2c(=O)n(C)c(=O)n3C)cc1 | 29 | 970* | 15 | 23 | -8 | 1
C/C(CC(=O)Nc1cccc(Cl)c1Cl)=N\NC(=O)c1ccccc1C | 34 | 452* | 19 | 24 | 29 | 0
CCCN1C(=O)c2ccc(C(=O)Nc3nccs3)cc2C1=O | 27 | 544* | 19 | 3 | -1 | 1
CCOc1ccc(NC(=O)C2CC(=O)N3CCCN=C3S2)cc1 (centres undefined) | 3 | + | 23 | 23 | -21 | 0
O=C(c1cc2ccccc2o1)N1CCCC1 | -69 | + | -55 | -7 | 0 | 0
CC(=O)c1ccc(NC(=O)/C(C#N)=C/c2ccncc2)cc1 | 6 | -6 | 6 | 13 | -4 | nt
O=C(CN1C(=O)c2cccc3cccc1c23)NC1CCCCC1 | 14 | -15 | 1 | 5 | -35 | nt
COc1cc(S(=O)(=O)NC2CCCC2)c(OC)cc1C | 9 | 435* | 23 | 12 | -21 | 0
CC(C)NC(=O)N(C)C[C@H]1Oc2c(NC(=O)Nc3ccccc3)cccc2C(=O)N([C@H](C)CO)C[C@@H]1C | -6 | -26 | 6 | 12 | -14 | nt
CN1CCN(c2nc(-c3ccc(Cl)cc3)cc(=O)[nH]2)CC1 | 0 | 6 | 7 | 7 | 7 | nt
CC(C)CC(=O)Nc1ccc(C(=O)CN2C(=O)NC3(CCOc4ccccc43)C2=O)cc1 (centres undefined) | 5 | 566* | 7 | -3 | nt | 1
CCc1c(C)nc2cc(-c3ccc(OC)c(OC)c3)nn2c1N1CCC(C)CC1 | 31 | 140 | 30 | 15 | -14 | nt
O=C(COc1ccc(F)cc1Cl)N(Cc1nnc(-c2ccccc2Cl)o1)C1CC1 | -16 | 510* | 21 | 17 | 6 | 0
SMILES | TIM10 inh | SUMO Mot1 rescue | tim10-1 inh | tim23-1 inh | PfHsp90 yeast 2 | Mot1 SUMO dose
CCC(=O)N1CCC2(CC1)Oc1ccc(F)cc1C(=O)C21CC(c2ccc(Cl)cc2)=NO1 (centres undefined) | 12 | 9 | 14 | 26 | -18 | nt
O=C(N/C(=C/c1ccc2c(c1)OCO2)C(=O)N1CCOCC1)c1cccs1 | 1 | 765* | 6 | 9 | 28 | -1
COc1cc2c(cc1OC)C(c1ccc(SC)cc1)CC(=O)N2 (centres undefined) | 18 | 666* | 7 | 8 | -2 | -1
Cc1cccc2nc3ccccc3cc12 | -1 | 576* | -3 | 2 | -17 | -1
Cc1[nH]c(C)c(S(=O)(=O)N(Cc2ccccc2)C(C)C)c1C(=O)N1CCCC1 | 6 | 11 | -6 | 1 | 14 | nt
CC1(NC(=O)c2cc(Cl)nc3ccccc23)CCS(=O)(=O)C1 (centres undefined) | 4 | 10 | 8 | 9 | -20 | nt
COc1ccc(C(=O)CC(=O)C(=O)Nc2ccc(C)c(C)c2)cc1 | -7 | 538* | 17 | 22 | 21 | 0
COc1ccc(C(=O)COc2ccc3ccc(=O)oc3c2)cc1 | -5 | 426* | 4 | 5 | -20 | 0
CCN1CCN(c2ccc(S(=O)(=O)N3CCCCC3)cc2NC(=O)c2cccc(C(F)(F)F)c2)CC1 | 9 | 7 | 0 | 11 | 16 | nt
Cc1nc(NCCN2CCOCC2)c2nnn(Cc3c(F)cccc3Cl)c2n1 | 4 | 629* | 2 | 5 | -46 | 0
CC1Cc2ccccc2N1C(=O)CNc1cccc(S(=O)(=O)N2CCCC2)c1 (centres undefined) | -7 | + | 9 | 17 | -7 | 0
COc1ccc(NC(=O)c2cccc3ccccc23)cc1 | 2 | 3 | -6 | 2 | -15 | nt
Cc1cc(C)c2c(C)[nH]nc2n1 | -12 | 200 | -7 | 2 | nt | nt
CC1(C(=O)N/N=C/c2ccccc2)CC1(Cl)Cl (centres undefined) | -2 | 1 | 11 | 12 | 3 | nt
CN1C(=O)C(O)(CC(=O)c2ccccc2O)c2cc(Br)ccc21 (centres undefined) | 16 | -9 | 10 | 3 | -7 | 0
CCC(CC)C(=O)N1CCCC(c2nc(-c3cccs3)no2)C1 (centres undefined) | 28 | 503* | 29 | 28 | 0 | 1
CC(C)C(C(=O)NCC1CCCO1)N(C(=O)CNS(=O)(=O)c1ccccc1)c1ccc(F)cc1 (centres undefined) | -4 | 104 | -6 | 19 | -44 | nt
O=C(CSc1cccc(C(F)(F)F)c1)Nc1ccc(N2CCOCC2)cc1 | 9 | 9 | 6 | 29 | -7 | nt
Cc1ccc(C(=O)NCC(c2ccco2)N2CCc3ccccc32)cc1 (centres undefined) | 5 | 0 | 3 | 18 | nt | nt
O=[N+]([O-])c1nn(-c2ccc(Cl)cc2)n(O)c1=NCc1ccccc1Cl | 14 | + | 21 | 16 | -91 | -1
CCn1cc(CCCC(=O)NCc2ccccc2OC)c2ccccc21 | -28 | 888* | 8 | 14 | 0 | 0
COc1ccc(C(=O)COc2ccc3ccc(=O)oc3c2)c(OC)c1 | 2 | 1 | 7 | 0 | -23 | nt
Cc1cc(NC(=O)CSc2ncn(-c3ccccc3)n2)no1 | 2 | 925* | -2 | 6 | 10 | 0
O=C(CNCc1cccnc1)Nc1cc(C(F)(F)F)ccc1N1CCOCC1 | -10 | -22 | -12 | -8 | 3 | nt
CCOc1ccc(CN2CCN(CC3CC3)CC2CCO)cc1 (centres undefined) | -13 | 9 | 9 | 9 | 14 | nt
